Results published in PubChem BioAssay (Tox21).
“And” between values parts separate entries of the source, which are not always exact repeats. Identical values can stand only once. Inconclusive results are not listed. Entries that show only a call come without a potency. The source made the active and inactive calls. The call rests on the fitted dose curve; in most records, active means well fitted curve in the direction sought with a large enough effect in the repeat runs; inconclusive means weak or mixed curves; inactive means no such curve, though single readings can be large; an effect the other way counts as inactive or inconclusive.

experiment: A CellTox Green Cytotoxicity Assay to monitor cytotoxicity in HepG2 cells - 24 hour (AID 1224878); settings: CellTox Green fluorescence; series mostly up to 76.8 µM; cytotoxicity: at the top concentration; further: nearly all actives have a fitted effect of over 45% in size
Outline: (§1)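 First, HepG2 cells (600/well) mixed with reagent were plated; second, after 5 h at 37 C they received compounds via pintool; third, fluorescence was measured at 0 h through 40 h at 8 h intervals.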
Potency means the concentration at half of the fitted maximal effect.

Question: For `Cn1cnc2c1c(=O)[nH]c(=O)n2C`, which Potency is on record?
Answer: inactive

Question: For `CN/C(=C\[N+](=O)[O-])NCCSCc1ccc(CN(C)C)o1`, which Potency is on record?
Answer: inactive

Question: For `CC(=O)c1ccc(S(=O)(=O)NC(=O)NC2CCCCC2)cc1`, which Potency is on record?
Answer: inactive

Question: For `Cc1cccc2ccccc12`, which Potency is on record?
Answer: inactive

Question: For `CCOC(=O)C(C)(C)Oc1ccc(Cl)cc1`, which Potency is on record?
Answer: inactive

Question: Which Potency does the source give for `NC(=O)NO` here?
Answer: inactive

Question: For `COCC(C)N` (stereo not given), which “cytotoxicity” value is on record?
Answer: 3% (inactive)

Question: With `COC(=O)c1ccc(C=O)cc1` as the compound, how does the Potency read?
Answer: inactive

Question: For `O=C1OC(c2ccc(O)cc2)(c2ccc(O)cc2)c2ccccc21`, which Potency is on record?
Answer: inactive

Question: With `CCCCOCCOCCSC#N` as the compound, how does the Potency read?
Answer: inactive

Question: With `Cc1c(N(C)CS(=O)(=O)O)c(=O)n(-c2ccccc2)n1C` as the compound, how does the Potency read?
Answer: inactive

Question: For `O=C(O)CCCCC1CCSS1` (stereo not given), which Potency is on record?
Answer: inactive

Question: Which Potency does the source give for `CC(C)(C)NCC(O)c1ccc(O)c(CO)c1` (stereo not given) here?
Answer: inactive

Question: With `O=C(O)Cc1cccc2ccccc12` as the compound, how does the Potency read?
Answer: inactive

Question: With `CC1=C(/C=C/C(C)=C/C=C/C(C)=C/C(=O)O)C(C)(C)CCC1` as the compound, how does the Potency read?
Answer: inactive

Question: For `C[C@]12C[C@H](O)[C@H]3[C@@H](CCC4=CC(=O)CC[C@@]43C)[C@@H]1CC[C@@H]2C(=O)CO`, which Potency is on record?
Answer: inactive

Question: Which “cytotoxicity” value does the source give for `CCCCOCCOCCOC(C)=O` here?
Answer: 2.24% (inactive)

Question: For `COc1ccccc1NC(=O)CC(C)=O`, which Potency is on record?
Answer: inactive

Question: Which Potency does the source give for `CCCCOC(=O)CCCCCCCCC(=O)OCCCC` here?
Answer: inactive

Question: Which Potency does the source give for `Cc1cccc(C)c1O` here?
Answer: inactive

Question: For `NC(=O)OCC(COC(N)=O)c1ccccc1`, which “cytotoxicity” value is on record?
Answer: 1.42% [at 35.3 µM] (inactive)

Question: Which Potency does the source give for `COc1cc(O)c(C(=O)c2ccccc2)cc1S(=O)(=O)O` here?
Answer: inactive

Question: With `C#C[C@]1(O)CC[C@H]2[C@@H]3CCc4cc(O)ccc4[C@H]3CC[C@@]21C` as the compound, how does the Potency read?
Answer: 43.3 µM (active) and 6.7 nM (active)

Question: With `CCN(CC)CCOC(=O)c1ccc(N)cc1` as the compound, how does the Potency read?
Answer: inactive

Question: Which Potency does the source give for `N[C@@H](Cc1c[nH]c2ccccc12)C(=O)O` here?
Answer: inactive

Question: For `CCN1CCCC1=O`, which Potency is on record?
Answer: inactive

Question: Which Potency does the source give for `Nc1cccc(N)c1` here?
Answer: inactive

Question: For `CC(=O)Oc1ccccc1C(=O)O`, which Potency is on record?
Answer: inactive

Question: For `COCCOCCOC`, which “cytotoxicity” value is on record?
Answer: 0.483% (inactive)

Question: For `CC(=O)OC/C=C(C)/C=C/C=C(C)/C=C/C1=C(C)CCCC1(C)C`, which Potency is on record?
Answer: inactive

experiment: A CellTox Green Cytotoxicity Assay to monitor cytotoxicity in HepG2 cells - 40 hour (AID 1224879); settings: CellTox Green fluorescence; series mostly up to 76.8 µM; cytotoxicity increase: at the top concentration; further: nearly all actives have a fitted effect of over 40% in size
Outline: as §1

Question: For `Cn1cnc2c1c(=O)[nH]c(=O)n2C`, which Potency is on record?
Answer: inactive

Question: With `CN/C(=C\[N+](=O)[O-])NCCSCc1ccc(CN(C)C)o1` as the compound, how does the Potency read?
Answer: inactive

Question: Which Potency does the source give for `CC(=O)c1ccc(S(=O)(=O)NC(=O)NC2CCCCC2)cc1` here?
Answer: inactive

Question: For `Cc1cccc2ccccc12`, which Potency is on record?
Answer: inactive

Question: With `CCOC(=O)C(C)(C)Oc1ccc(Cl)cc1` as the compound, how does the Potency read?
Answer: inactive

Question: With `NC(=O)NO` as the compound, how does the Potency read?
Answer: inactive

Question: For `COCC(C)N` (stereo not given), which Potency is on record?
Answer: inactive

Question: For `COC(=O)c1ccc(C=O)cc1`, which Potency is on record?
Answer: inactive

Question: For `O=C1OC(c2ccc(O)cc2)(c2ccc(O)cc2)c2ccccc21`, which Potency is on record?
Answer: inactive

Question: With `CCCCOCCOCCSC#N` as the compound, how does the Potency read?
Answer: inactive

Question: With `Cc1c(N(C)CS(=O)(=O)O)c(=O)n(-c2ccccc2)n1C` as the compound, how does the Potency read?
Answer: inactive

Question: Which Potency does the source give for `O=C(O)CCCCC1CCSS1` (stereo not given) here?
Answer: inactive

Question: With `CC(C)(C)NCC(O)c1ccc(O)c(CO)c1` (stereo not given) as the compound, how does the Potency read?
Answer: inactive

Question: Which Potency does the source give for `O=C(O)Cc1cccc2ccccc12` here?
Answer: inactive

Question: Which Potency does the source give for `CC1=C(/C=C/C(C)=C/C=C/C(C)=C/C(=O)O)C(C)(C)CCC1` here?
Answer: inactive

Question: With `C[C@]12C[C@H](O)[C@H]3[C@@H](CCC4=CC(=O)CC[C@@]43C)[C@@H]1CC[C@@H]2C(=O)CO` as the compound, how does the Potency read?
Answer: inactive

Question: With `CCCCOCCOCCOC(C)=O` as the compound, how does the “cytotoxicity increase” value read?
Answer: 1.83% (inactive)

Question: With `COc1ccccc1NC(=O)CC(C)=O` as the compound, how does the Potency read?
Answer: inactive

Question: With `CCCCOC(=O)CCCCCCCCC(=O)OCCCC` as the compound, how does the Potency read?
Answer: inactive

Question: For `Cc1cccc(C)c1O`, which Potency is on record?
Answer: inactive

Question: With `NC(=O)OCC(COC(N)=O)c1ccccc1` as the compound, how does the “cytotoxicity increase” value read?
Answer: -1.39% [at 35.3 µM] (inactive)

Question: For `COc1cc(O)c(C(=O)c2ccccc2)cc1S(=O)(=O)O`, which Potency is on record?
Answer: inactive

Question: Which Potency does the source give for `C#C[C@]1(O)CC[C@H]2[C@@H]3CCc4cc(O)ccc4[C@H]3CC[C@@]21C` here?
Answer: 17.3 µM (active) and 19.5 µM (active)

Question: Which Potency does the source give for `CCN(CC)CCOC(=O)c1ccc(N)cc1` here?
Answer: inactive

Question: Which Potency does the source give for `N[C@@H](Cc1c[nH]c2ccccc12)C(=O)O` here?
Answer: inactive

Question: Which Potency does the source give for `CCN1CCCC1=O` here?
Answer: inactive

Question: Which Potency does the source give for `Nc1cccc(N)c1` here?
Answer: inactive

Question: With `CC(=O)Oc1ccccc1C(=O)O` as the compound, how does the Potency read?
Answer: inactive

Question: For `COCCOCCOC`, which Potency is on record?
Answer: inactive

Question: Which “cytotoxicity increase” value does the source give for `CC(=O)OC/C=C(C)/C=C/C=C(C)/C=C/C1=C(C)CCCC1(C)C` here?
Answer: 16.9% [at 35.3 µM] (inactive)

experiment: qHTS RealTime-Glo MT Cell Viability Assay in HEK293 cells - 0 hour (AID 1224880); settings: RealTime-Glo luminescence; series mostly up to 76.8 µM; activity change, negative = cytotoxicity: at the top concentration; further: nearly all actives have a fitted effect of over 45% in size; on activity change, negative = cytotoxicity: top concentration of the series differs between compounds
Outline: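 600 HEK293 cells per well, dispensed already mixed with RealTime-Glo MT reagents. Compound dosing came 5 h later. The same wells were read for luminescence at 0, 8, 16, 24, 32 and 40 h of exposure at 37 C.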

Question: With `Cn1cnc2c1c(=O)[nH]c(=O)n2C` as the compound, how does the Potency read?
Answer: inactive

Question: For `CN/C(=C\[N+](=O)[O-])NCCSCc1ccc(CN(C)C)o1`, which Potency is on record?
Answer: inactive

Question: For `CC(=O)c1ccc(S(=O)(=O)NC(=O)NC2CCCCC2)cc1`, which Potency is on record?
Answer: inactive

Question: Which Potency does the source give for `Cc1cccc2ccccc12` here?
Answer: inactive

Question: For `CCOC(=O)C(C)(C)Oc1ccc(Cl)cc1`, which Potency is on record?
Answer: inactive

Question: For `NC(=O)NO`, which Potency is on record?
Answer: inactive

Question: With `COCC(C)N` (stereo not given) as the compound, how does the Potency read?
Answer: inactive

Question: For `COC(=O)c1ccc(C=O)cc1`, which Potency is on record?
Answer: inactive

Question: Which Potency does the source give for `O=C1OC(c2ccc(O)cc2)(c2ccc(O)cc2)c2ccccc21` here?
Answer: inactive

Question: Which Potency does the source give for `CCCCOCCOCCSC#N` here?
Answer: inactive

Question: Which Potency does the source give for `Cc1c(N(C)CS(=O)(=O)O)c(=O)n(-c2ccccc2)n1C` here?
Answer: inactive

Question: Which Potency does the source give for `O=C(O)CCCCC1CCSS1` (stereo not given) here?
Answer: inactive

Question: With `CC(C)(C)NCC(O)c1ccc(O)c(CO)c1` (stereo not given) as the compound, how does the Potency read?
Answer: inactive

Question: For `O=C(O)Cc1cccc2ccccc12`, which Potency is on record?
Answer: inactive

Question: For `CC1=C(/C=C/C(C)=C/C=C/C(C)=C/C(=O)O)C(C)(C)CCC1`, which Potency is on record?
Answer: inactive

Question: For `C[C@]12C[C@H](O)[C@H]3[C@@H](CCC4=CC(=O)CC[C@@]43C)[C@@H]1CC[C@@H]2C(=O)CO`, which Potency is on record?
Answer: 13.8 µM (active)

Question: With `CCCCOCCOCCOC(C)=O` as the compound, how does the Potency read?
Answer: inactive

Question: Which Potency does the source give for `COc1ccccc1NC(=O)CC(C)=O` here?
Answer: inactive

Question: With `CCCCOC(=O)CCCCCCCCC(=O)OCCCC` as the compound, how does the Potency read?
Answer: inactive

Question: Which Potency does the source give for `Cc1cccc(C)c1O` here?
Answer: inactive

Question: With `NC(=O)OCC(COC(N)=O)c1ccccc1` as the compound, how does the Potency read?
Answer: inactive

Question: With `COc1cc(O)c(C(=O)c2ccccc2)cc1S(=O)(=O)O` as the compound, how does the Potency read?
Answer: inactive

Question: With `C#C[C@]1(O)CC[C@H]2[C@@H]3CCc4cc(O)ccc4[C@H]3CC[C@@]21C` as the compound, how does the Potency read?
Answer: inactive

Question: With `CCN(CC)CCOC(=O)c1ccc(N)cc1` as the compound, how does the Potency read?
Answer: inactive

Question: With `N[C@@H](Cc1c[nH]c2ccccc12)C(=O)O` as the compound, how does the Potency read?
Answer: inactive

Question: Which Potency does the source give for `CCN1CCCC1=O` here?
Answer: inactive

Question: Which Potency does the source give for `Nc1cccc(N)c1` here?
Answer: inactive

Question: Which Potency does the source give for `CC(=O)Oc1ccccc1C(=O)O` here?
Answer: inactive

Question: For `COCCOCCOC`, which Potency is on record?
Answer: inactive

Question: With `CC(=O)OC/C=C(C)/C=C/C=C(C)/C=C/C1=C(C)CCCC1(C)C` as the compound, how does the Potency read?
Answer: inactive
